# PubChem BioAssay AID1903 (Southern Research Specialized Biocontainment Screening …, 2009)
# Several values for one entry are separate records, joined by “and”; a condition that tells them apart may be missing. Equal values may be shown once. The campaign covered roughly 310,000 compounds. About 1,200 (0.39%) were called active. Not all results are given here. Results with a measured potency or affinity are listed apart. Values without a mark were called inactive. No rule for the calls is given here.
# Biological target: Large T antigen (Simian virus 40) (UniProt P03070)
# Sequence (P03070 whole entry, looked up): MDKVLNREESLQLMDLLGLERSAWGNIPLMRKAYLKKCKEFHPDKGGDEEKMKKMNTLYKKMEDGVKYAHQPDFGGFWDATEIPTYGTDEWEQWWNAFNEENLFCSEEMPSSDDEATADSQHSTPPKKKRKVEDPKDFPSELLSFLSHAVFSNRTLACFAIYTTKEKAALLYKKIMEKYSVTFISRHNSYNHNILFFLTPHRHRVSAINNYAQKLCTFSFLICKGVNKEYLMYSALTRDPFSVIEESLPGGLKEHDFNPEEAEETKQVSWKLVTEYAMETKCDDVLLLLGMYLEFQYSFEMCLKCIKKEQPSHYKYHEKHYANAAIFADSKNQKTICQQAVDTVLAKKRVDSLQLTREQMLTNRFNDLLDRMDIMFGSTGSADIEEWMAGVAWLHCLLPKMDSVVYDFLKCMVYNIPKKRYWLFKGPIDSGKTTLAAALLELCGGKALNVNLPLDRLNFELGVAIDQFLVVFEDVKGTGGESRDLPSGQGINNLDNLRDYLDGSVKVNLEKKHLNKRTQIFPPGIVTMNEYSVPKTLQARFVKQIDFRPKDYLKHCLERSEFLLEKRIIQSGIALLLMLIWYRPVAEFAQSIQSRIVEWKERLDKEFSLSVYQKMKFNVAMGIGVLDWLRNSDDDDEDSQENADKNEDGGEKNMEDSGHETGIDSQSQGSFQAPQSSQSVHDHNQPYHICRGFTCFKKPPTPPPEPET
# Test: TAg ATPase/helicase activity blockers – biochemical (AID 1903)
# Conditions: SV40 large T antigen ATPase/helicase inhibition assay; at 20 µM; hits give high values
row,SMILES,inhibition
1,O=[N+]([O-])c1cccc(-c2ncc3ccccn23)c1,-2.83%
2,Nc1c(-c2cccc([N+](=O)[O-])c2)nc2ccccn12,15.8%
3,Cc1cc(NC(=O)CSCC(=O)Nc2cc(C(F)(F)F)ccc2N2CCCC2)no1,4.79%
4,Nc1ncnc2c1ncn2CCOc1ccccc1,3.18%
5,O=C(N/N=C/c1cc(Cl)c(O)c(Cl)c1)c1cc2c(ccc3ccccc32)o1,29.3%
6,O=C(N/N=C/c1ccc(O)c(Br)c1)c1cc2c(ccc3ccccc32)o1,-8.03%
7,O=C(CCc1ccccc1)NNC(=O)c1ccccc1F,10.9%
8,Cc1ccc(Nc2nc(-c3sc(C)nc3C)cs2)cc1,3.8%
9,Cc1nc(C)c(-c2csc(Nc3ccc(F)cc3)n2)s1,6.12%
10,COc1ccc(/C(C)=N\NC(=O)c2ccc3c(c2)OCO3)cc1OC,1.47%
11,Cc1c(NS(=O)(=O)c2cc(C(=O)NCCN(C)C)ccc2Cl)c(=O)n(-c2ccccc2)n1C,10.6%
12,C=CCN1C(=O)CSC1=Nc1ccc(O)cc1,27.9%
13,COc1ccc(N=C2SCC(=O)N2c2ccc(OC)cc2)cc1,13.7%
14,Cc1cccc(C(=O)NCC(=O)NCC2COc3ccccc3O2)c1 (stereo not drawn),23.4%
15,CCOc1c(/C=C(\C#N)C(N)=O)c2ccccc2n1CC,3.23%
16,COc1ccc(Oc2nc3ccccc3n3cccc23)cc1,5.06%
17,CCc1ccc2[nH]c(=O)c(C(c3nnnn3CCOC)N3CCN(c4ccc(F)cc4)CC3)cc2c1 (stereo not drawn),16.5%
18,CCc1ccc2[nH]c(=O)c(C(c3nnnn3CCOC)N3CCN(c4ccccc4)CC3)cc2c1 (stereo not drawn),6%
19,CSCc1cc(N2CCOCC2)nc(-c2ccccc2)n1,9.12%
20,O=C(Cc1ccc([N+](=O)[O-])cc1)c1c(O)cc(O)cc1O,28%
21,COC(=O)CSC1=NS(=O)(=O)c2ccccc21,5.69%
22,O=C(CN1C(=O)c2ccccc2S1(=O)=O)Nc1ccccc1,18.1%
23,NS(=O)(=O)c1ccc(NC(=O)c2cccc(N3C(=O)c4ccccc4C3=O)c2)cc1,7.91%
24,COC(=O)CCC(=O)Nc1ccc(N=Nc2ccccc2)cc1,8.53%
25,COc1ccc(-c2nc(-c3ccccc3)[nH]c(=O)c2C#N)cc1,9.65%

row,SMILES,inhibition
1,Clc1cc(Cl)cc(C2=NC(Cc3ccccc3)CO2)c1 (stereo not drawn),4.6%
2,COc1ccc(C2C(C#N)=C(N)N(N(C)C)C3=C2C(=O)CCC3)cc1 (stereo not drawn),6.69%
3,COc1cc(/C=C/CO)ccc1O[C@@H]1O[C@H](CO)[C@@H](O)[C@H](O)[C@H]1O,1.74%
4,COc1ccc(C[C@H]2COC(=O)[C@@H]2Cc2ccc(OC3OC(CO)C(O)C(O)C3O)c(OC)c2)cc1OC (stereo partly drawn),11.3%
5,CCCCOc1ccc(C(=O)NCC(=O)N2CCN(Cc3ccc4c(c3)OCO4)CC2)cc1,14%
6,COc1ccc(NC(=O)COc2ccc(C)cc2)c([N+](=O)[O-])c1,5.55%
7,O=C(NCCOCCNC(=O)OCc1ccccc1)OCc1ccccc1,24.2%
8,CCOC(=O)c1c(NC(C)=O)sc2c(OC)c(Br)ccc12,1.77%
9,CCOC(=O)c1c(NC(C)=O)sc2c(O)c(Br)ccc12,12.8%
10,Cc1cc(C)c(C)c(OCCOCCNCc2ccccc2)c1,-32.9%
11,COc1ccc(NC(=O)CN(C)Cc2c(F)cccc2Cl)cc1S(=O)(=O)N1CCCCC1,4.49%
12,CN1C(=O)SC(Nc2ccc(F)cc2)C1=O (stereo not drawn),20.7%
13,CN1C(=O)SC(Nc2ccccc2)C1=O (stereo not drawn),5.64%
14,CCN(CC)S(=O)(=O)c1cccc(-c2cn3cc(C)ccc3n2)c1,8.06%
15,O=C(NCCC1CCCCN1S(=O)(=O)c1ccccc1)C(=O)NCc1ccncc1 (stereo not drawn),4.13%
16,COc1ccc(-c2cc(C(F)(F)F)nc(N3CCN(C)CC3)n2)cc1,1.63%
17,CC(=O)Nc1ccc(NC(=O)CSc2nc3ccccc3o2)cc1,5.88%
18,C/C(=N/NC(=O)CSc1nc2ccccc2n1C)c1ccncc1,1.08%
19,C/C(=N\NC(=O)CSc1nc2ccccc2o1)c1cccc(O)c1,14.6%
20,C/C(=N/NC(=O)CSc1nc2ccccc2n1C)c1ccco1,-1.06%
21,O=C(NC1CCCCC1)C1CCCN1S(=O)(=O)c1ccc(Cl)cc1 (stereo not drawn),-4.64%
22,O=C(C1CC1)N1CCN(C(c2ccccc2)c2ccccc2)CC1,20.8%
23,COc1ccc(NC(=S)N2CCC(NC(=O)c3cccc(C)c3)CC2)cc1,19.3%
24,FC(F)(F)Oc1ccc(Nc2nc3ccccc3o2)cc1,17%
25,CS(=O)(=O)c1ccccc1C(=O)Nc1cccc(-c2nc3ccccc3o2)c1,6.81%

row,SMILES,inhibition
1,CCNC(=S)N/N=C/c1ccc(-c2ccccc2)o1,9.76%
2,CC(C)Cn1c(=O)c2ccccc2c2ccccc2c1=O,13.4%
3,O=C(NNC(=O)c1ccccc1-n1cccc1)c1ccc(Cl)cc1,6.79%
4,CCOc1cc(NC(=S)NC)c(OCC)cc1NC(=O)c1cccs1,9.37%
5,CCOc1cc(NS(=O)(=O)c2ccc(NC(C)=O)cc2)c(OCC)cc1NC(=O)C(C)C,9.09%
6,CCCCNC(=O)CNC(=O)c1nn(-c2ccc(OC)cc2OC)c(=O)c2ccccc12,4.78%
7,CCN(Cc1ccccc1)c1ccc(/C=N/N2CCOCC2)cc1,32.1%
8,CN(C)c1ccc(/C=N/O)cc1,37.8%
9,CCN(CC)c1ccc(/C=N\NC(N)=O)cc1,24.1%
10,CN(c1ccccc1)c1ccc(/C=N/N2CCOCC2)cc1,32.7%
11,COc1cc(OC)cc(C(=O)Nc2ccc(NC(=O)c3ccco3)c(C)c2)c1,20%
12,CCOC(=O)c1cccc(NC(=O)CN2CCN(c3ccc(OC)cc3)CC2)c1,38.2%
13,C=CCC1(CC=C)CCCN1C(=O)CC1C(=O)NCCN1Cc1ccc(OC)c(OC)c1 (stereo not drawn),10.2%
14,O=C(NC1CCC(O)CC1)c1cccc2cccnc12 (stereo not drawn),3.23%
15,O=C(NNC(=S)NC(=O)c1ccccc1[N+](=O)[O-])c1ccccc1O,31.4%
16,O=C(OCC1OC(n2ncc(=O)[nH]c2=O)C(OC(=O)c2ccccc2)C1OC(=O)c1ccccc1)c1ccccc1 (stereo not drawn),6.13%
17,Cc1cn(C2OC(COC(=O)c3ccccc3)C(OC(=O)c3ccccc3)C2OC(=O)c2ccccc2)c(=O)[nH]c1=O (stereo not drawn),4.67%
18,O=C(OCC1OC(n2ccc(=O)[nH]c2=O)C(O)C1OC(=O)c1ccccc1)c1ccccc1 (stereo not drawn),11.7%
19,COC1OC(COC(=O)c2ccccc2)C(OC(=O)c2ccccc2)C1OC(=O)c1ccccc1 (stereo not drawn),3.67%
20,CC(CCc1ccc(O)cc1)NC1C2CC3CC(C2)CC1C3 (stereo not drawn),2.61%
21,Cc1ccc(NC(=O)c2cc3ccccc3cc2O)cc1,0.83%
22,CCOC(=O)c1nn(-c2ccc3ccccc3c2)cc1O,27.5%
23,Cc1ccc(/C=C2\NC(=S)NC2=O)cc1[N+](=O)[O-],10.5%
24,CN(C)c1ccc(/C=N/NC(N)=S)cc1[N+](=O)[O-],3.04%
25,CC(C)OP(=O)(OC(C)C)C(C)NC(=O)Cc1ccccc1 (stereo not drawn),8.79%

row,SMILES,inhibition
1,Fc1ccc(-c2cn3ccccc3n2)cc1,0.64%
2,CC(=O)Nc1cccc(-c2cn3ccc(C)cc3n2)c1,11.2%
3,Brc1ccc(-c2cn3ccccc3n2)cc1,9.2%
4,Cc1ccn2cc(-c3ccc(Br)cc3)nc2c1,8.41%
5,Cc1noc(C)c1C(=O)Nc1c(F)cc(F)cc1Br,0.97%
6,COc1cc(/C=C/C(=O)OCC(=O)NCc2ccco2)ccc1OC(F)F,8.29%
7,COc1ccc(CSc2nnc(-c3ccncc3)n2C)cc1F,3.25%
8,O=S(=O)(Nc1ccc(Br)cc1)c1cccc2cccnc12,11.5%
9,CNS(=O)(=O)c1cccc2cccnc12,-1.68%
10,O=S(=O)(Nc1ccc(Cl)cc1)c1cccc2cccnc12,7.28%
11,NS(=O)(=O)c1cccc2cccnc12,10.6% and 4.71%
12,COc1cccc2c1O/C(=N\O)C(C(=O)Nc1ccc(C)cc1)C2 (stereo not drawn),8.2%
13,S=C(c1ccc(Br)cc1)N1CCCC1,6.77%
14,CCn1c(C)nc2cc(C(=O)N/N=C/c3cccc(OC)c3O)ccc21,6.05%
15,CCn1c(C)nc2cc(C(=O)N/N=C/c3ccc(OC)cc3)ccc21,29.8%
16,COc1cc(/C=N/NC(=O)c2ccoc2C)ccc1O,18%
17,COc1cccc(/C=N/NC(=O)c2ccoc2C)c1O,9.61%
18,COc1cc(/C=N/NC(=O)c2ccc3c(c2)OCCO3)c(Br)c(Br)c1O,29.5%
19,COc1cc(/C=N/NC(=O)c2ccc3c(c2)OCO3)ccc1O,-30%
20,COc1ccc(/C=N/NC(=O)c2ccoc2C)cc1OC,6.94%
21,CCOc1ccc(/C=N/NC(=O)c2ccoc2C)cc1OC,-2.86%
22,CCCCN(C)CCN1C(=O)C2C(C(=O)Nc3ccc(OC)cc3)C3C=CC2(O3)C1C(=O)NC1CCCCC1 (stereo not drawn),1.82%
23,Cc1cccc(NC(=O)CSc2ccc3nnc(-c4cccnc4)n3n2)c1,6.51%
